Assay results taken from the supplement of paper PMC10849652.
About 7,900 targets were measured; listed, in parts, are those with a hit and a random draw of the rest. About 0.6% of all pairs of compound and target were hits.

Tests used:
Test in all cases: log2 fold change, soluble protein after heating vs DMSO (PISA); higher = thermal stabilisation; K562 cells, 10 uM, 30 min; active = over 0.2 and 3.5 SD of the protein, either way, in both replicates (recomputed)
[1] = compound: CC1=C(C=C(C=C1)NC(=O)C2=CC(=CC=C2)C(C)(C)C#N)NC3=CC4=C(C=C3)N=CN(C4=O)C
Method in brief: (§1)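 Thermal stability values are relative to control samples and come from duplicates. They are expressed as log2 fold changes. For measurement, K562 cells (2×10^6 cells/mL) received 10 μM compound for 30 min, and aliquots were heated for 3 min over 48°C-58°C, pooled, and extracted at 4°C in PBS with 0.5% NP-40. Soluble protein, the supernatant after 21,000xg for 90 min, was quantified by TMTpro 16plex LC-MS/MS with equalised channel sums.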

[2] = compound: CC1=CC=C(C=C1)SC2=C3C=C(SC3=CN=C2)C(=O)N
Method in brief: as §1

[3] = compound: CC1=NC(=CC=C1)C2=C(N=C(N2)C(C)(C)C)C3=CC4=NC=CN=C4C=C3
Method in brief: as §1

[4] = compound: CCCS(=O)(=O)Nc1ccc(F)c(C(=O)c2c[nH]c3ncc(-c4ccc(Cl)cc4)cc23)c1F [vemurafenib]
Method in brief: as §1

[5] = compound: CCCS(=O)(=O)Nc1ccc(F)c(C(=O)c2c[nH]c3ncc(Cl)cc23)c1F
Method in brief: as §1

[6] = compound: CCCc1cc(C)[nH]c(=O)c1CNC(=O)c1cc(-c2ccnc(N3CCN(C)CC3)c2)cc2c1cnn2C(C)C
Method in brief: as §1

[7] = compound: CCN(CC)Cc1ccc2cc(COC(=O)Nc3ccc(C(=O)NO)cc3)ccc2c1 [givinostat]
Method in brief: as §1

[8] = compound: CCN(CCCOc1ccc2c(Nc3cc(CC(=O)Nc4cccc(F)c4)[nH]n3)ncnc2c1)CCOP(=O)(O)O [barasertib]
Method in brief: as §1

[9] = compound: CC1=C(C=C(C=C1)NC(=O)C2=CC(=CC=C2)N(C)C)NC(=O)C3=CC=C(C=C3)O
Method in brief: as §1

[10] = compound: CCCCN(Cc1ccc(C(=O)NO)cc1)C(=O)Nc1ccccc1 [Nexturastat A]
Method in brief: as §1

Measured: log2 fold change

APH1A (UniProt Q96BI3)
Sequence of UniProt Q96BI3 (Q96BI3 whole entry, looked up): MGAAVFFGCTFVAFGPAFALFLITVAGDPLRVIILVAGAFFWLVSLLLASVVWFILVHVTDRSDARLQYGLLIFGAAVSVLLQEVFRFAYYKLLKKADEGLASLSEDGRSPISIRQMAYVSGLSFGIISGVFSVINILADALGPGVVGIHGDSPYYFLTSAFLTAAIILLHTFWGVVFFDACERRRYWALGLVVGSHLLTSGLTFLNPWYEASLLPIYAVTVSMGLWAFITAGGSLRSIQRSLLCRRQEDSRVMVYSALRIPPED
inactive: [1] -0.136 | [2] 0.091 | [3] 0.042 | [4] 0.237 | [5] 0.121 | [6] -0.085 | [7] 0.021 | [8] 0.002

BRAF, A0A2R8Y8E0
inactive: [3] -0.021 | [6] -0.078 | [7] -0.006
active: [9] -1.03

AKNA (UniProt Q7Z591)
inactive: [1] 0.079 | [2] -0.047 | [5] -0.02 | [7] 0.177

AFDN isoform 1 (UniProt P55196)
Sequence of UniProt P55196 (P55196 whole entry, looked up): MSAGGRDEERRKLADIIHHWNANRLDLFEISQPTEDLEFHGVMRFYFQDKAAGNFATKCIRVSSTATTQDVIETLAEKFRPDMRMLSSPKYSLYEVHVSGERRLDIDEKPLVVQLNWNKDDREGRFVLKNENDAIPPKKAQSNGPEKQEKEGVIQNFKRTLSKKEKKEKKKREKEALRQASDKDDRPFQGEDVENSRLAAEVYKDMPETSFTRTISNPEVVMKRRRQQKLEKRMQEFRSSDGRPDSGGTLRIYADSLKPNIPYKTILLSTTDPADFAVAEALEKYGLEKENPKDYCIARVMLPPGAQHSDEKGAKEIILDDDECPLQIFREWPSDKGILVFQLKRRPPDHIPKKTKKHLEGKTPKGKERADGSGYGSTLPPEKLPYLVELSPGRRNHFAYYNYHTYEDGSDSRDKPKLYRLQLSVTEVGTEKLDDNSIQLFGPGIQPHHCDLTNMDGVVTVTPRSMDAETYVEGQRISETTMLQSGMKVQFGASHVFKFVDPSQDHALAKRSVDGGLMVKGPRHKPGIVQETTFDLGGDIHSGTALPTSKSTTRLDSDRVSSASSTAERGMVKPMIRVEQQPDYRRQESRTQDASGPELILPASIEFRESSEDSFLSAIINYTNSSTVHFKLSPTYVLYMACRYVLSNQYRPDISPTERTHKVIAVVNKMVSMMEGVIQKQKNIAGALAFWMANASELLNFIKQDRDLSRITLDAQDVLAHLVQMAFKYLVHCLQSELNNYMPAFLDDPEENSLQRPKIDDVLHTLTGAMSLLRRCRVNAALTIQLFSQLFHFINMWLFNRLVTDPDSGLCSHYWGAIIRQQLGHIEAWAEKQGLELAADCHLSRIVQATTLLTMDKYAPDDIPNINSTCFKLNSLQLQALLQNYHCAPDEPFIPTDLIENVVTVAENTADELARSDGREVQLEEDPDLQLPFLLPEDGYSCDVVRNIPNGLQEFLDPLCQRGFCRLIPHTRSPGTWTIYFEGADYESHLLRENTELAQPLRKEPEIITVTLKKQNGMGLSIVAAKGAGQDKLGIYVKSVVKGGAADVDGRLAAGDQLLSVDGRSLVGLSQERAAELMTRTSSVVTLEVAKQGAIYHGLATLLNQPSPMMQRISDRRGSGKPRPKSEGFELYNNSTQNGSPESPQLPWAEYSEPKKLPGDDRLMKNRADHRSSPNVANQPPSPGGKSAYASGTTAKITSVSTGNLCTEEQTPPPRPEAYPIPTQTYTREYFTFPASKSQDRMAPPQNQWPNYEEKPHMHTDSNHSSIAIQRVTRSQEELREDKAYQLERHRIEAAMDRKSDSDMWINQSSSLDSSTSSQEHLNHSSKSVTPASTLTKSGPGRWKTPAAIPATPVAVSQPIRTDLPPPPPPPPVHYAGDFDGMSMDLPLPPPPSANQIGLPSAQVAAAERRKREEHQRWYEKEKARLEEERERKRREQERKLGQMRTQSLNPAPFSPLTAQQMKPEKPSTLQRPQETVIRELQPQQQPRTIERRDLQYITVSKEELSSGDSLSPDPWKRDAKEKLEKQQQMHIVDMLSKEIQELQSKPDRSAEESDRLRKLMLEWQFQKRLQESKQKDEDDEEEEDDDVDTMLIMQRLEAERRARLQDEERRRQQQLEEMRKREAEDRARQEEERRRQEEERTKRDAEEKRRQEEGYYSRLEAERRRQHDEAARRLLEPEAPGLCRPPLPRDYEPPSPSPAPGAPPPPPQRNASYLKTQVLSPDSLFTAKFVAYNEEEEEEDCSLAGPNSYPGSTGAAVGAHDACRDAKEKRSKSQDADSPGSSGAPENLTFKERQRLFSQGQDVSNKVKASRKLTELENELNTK
inactive: [1] 0.035 | [9] 0.083 | [3] 0.03 | [10] -0.164 | [4] 0.342 | [6] 0.062 | [7] 0.259 | [8] -0.045

ACP1 (UniProt P24666)
inactive: [1] 0.007 | [2] 0.01 | [3] -0.123 | [10] 0.001 | [4] 0.071 | [5] -0.047 | [6] 0.039 | [7] 0.076 | [8] 0.12

ADD1 isoform 4 (UniProt P35611)
inactive: [3] 0.098 | [10] 0.024 | [8] 0.03

AARSD1 (UniProt Q9BTE6)
Sequence of UniProt Q9BTE6 (Q9BTE6 whole entry, looked up): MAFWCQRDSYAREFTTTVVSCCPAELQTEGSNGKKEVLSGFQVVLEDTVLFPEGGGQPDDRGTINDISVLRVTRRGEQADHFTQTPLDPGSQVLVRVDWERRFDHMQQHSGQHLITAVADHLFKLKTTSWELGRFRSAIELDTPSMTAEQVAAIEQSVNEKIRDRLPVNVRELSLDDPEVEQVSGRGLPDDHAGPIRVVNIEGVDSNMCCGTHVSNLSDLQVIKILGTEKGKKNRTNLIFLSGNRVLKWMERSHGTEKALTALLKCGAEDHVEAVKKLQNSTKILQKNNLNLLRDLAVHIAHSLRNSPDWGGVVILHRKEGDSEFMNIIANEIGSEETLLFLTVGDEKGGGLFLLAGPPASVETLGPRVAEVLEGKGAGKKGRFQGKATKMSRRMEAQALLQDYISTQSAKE
inactive: [2] 0.044 | [3] 0.278 | [5] 0.206 | [6] 0.027 | [7] -0.285 | [8] 0.119

BRD2 isoform 2 (UniProt P25440)
inactive: [1] 0.348 | [2] 0.039 | [3] 0.076 | [4] -0.033 | [5] 0.014 | [7] -0.596 | [8] -0.053

AP2M1 (UniProt C9JTK4)
inactive: [1] -0.04 | [3] -0.033 | [10] 0.009 | [4] -0.262 | [6] -0.172 | [8] -0.079

ARHGAP25 isoform 4 (UniProt P42331)
Sequence of UniProt P42331 (P42331 whole entry, looked up): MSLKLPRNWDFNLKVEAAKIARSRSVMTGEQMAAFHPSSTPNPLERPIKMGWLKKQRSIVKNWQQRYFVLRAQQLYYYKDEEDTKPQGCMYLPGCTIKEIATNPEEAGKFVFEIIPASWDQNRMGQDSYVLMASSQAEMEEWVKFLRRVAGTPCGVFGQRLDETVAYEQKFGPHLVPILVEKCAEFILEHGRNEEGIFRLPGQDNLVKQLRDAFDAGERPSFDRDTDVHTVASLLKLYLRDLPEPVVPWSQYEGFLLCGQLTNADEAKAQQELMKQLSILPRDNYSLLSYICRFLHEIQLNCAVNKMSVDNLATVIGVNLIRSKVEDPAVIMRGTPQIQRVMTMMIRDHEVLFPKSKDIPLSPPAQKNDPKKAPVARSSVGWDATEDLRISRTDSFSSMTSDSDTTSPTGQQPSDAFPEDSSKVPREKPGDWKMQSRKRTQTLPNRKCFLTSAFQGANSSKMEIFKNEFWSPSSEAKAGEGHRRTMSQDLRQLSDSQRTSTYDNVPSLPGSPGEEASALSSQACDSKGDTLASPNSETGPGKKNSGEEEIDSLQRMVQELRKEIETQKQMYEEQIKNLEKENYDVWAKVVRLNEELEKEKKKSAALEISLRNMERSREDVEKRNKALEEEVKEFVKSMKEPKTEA
inactive: [10] 0.078 | [4] 0.086 | [6] -0.052 | [7] 0.307 | [8] -0.018

ACTR3B (UniProt Q9P1U1)
inactive: [9] -0.046 | [2] -0.05 | [3] 0.198 | [4] 0.019 | [5] 0.014 | [7] 0.147

ACVR1 (UniProt Q04771)
Sequence of UniProt Q04771 (Q04771 whole entry, looked up): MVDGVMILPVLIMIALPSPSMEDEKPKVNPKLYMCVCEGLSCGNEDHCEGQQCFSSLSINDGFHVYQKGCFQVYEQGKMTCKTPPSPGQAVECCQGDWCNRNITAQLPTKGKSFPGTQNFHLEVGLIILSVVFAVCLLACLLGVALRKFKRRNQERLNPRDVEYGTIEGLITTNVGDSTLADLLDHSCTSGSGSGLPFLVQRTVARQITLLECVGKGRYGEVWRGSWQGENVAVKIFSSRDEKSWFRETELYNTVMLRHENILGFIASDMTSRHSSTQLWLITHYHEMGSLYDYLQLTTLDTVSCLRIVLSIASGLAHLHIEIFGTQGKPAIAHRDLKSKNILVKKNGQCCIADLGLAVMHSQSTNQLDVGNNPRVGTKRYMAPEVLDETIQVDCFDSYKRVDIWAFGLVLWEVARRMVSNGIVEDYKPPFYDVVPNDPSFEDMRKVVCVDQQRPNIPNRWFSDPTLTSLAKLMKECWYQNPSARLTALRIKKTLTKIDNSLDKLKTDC
inactive: [1] -0.194 | [2] 0.011 | [10] 0.037 | [4] 0.015 | [5] 0.017 | [6] -0.149 | [7] 0.031

ACSL6 isoform 1 (UniProt Q9UKU0)
inactive: [1] 0.075 | [9] -0.014 | [10] 0.082 | [4] 0.17 | [6] 0.035 | [7] 0.04 | [8] 0.133

BRMS1 (UniProt Q9HCU9)
inactive: [6] 0.137
active: [10] 0.512

ABHD11 (UniProt Q8NFV4)
inactive: [9] -0.065 | [2] -0.004 | [3] 0.003 | [10] -0.028 | [4] 0.139 | [5] -0.011 | [6] 0.023 | [7] 0.02 | [8] 0.057

ANGEL1 (UniProt Q9UNK9)
Sequence of UniProt Q9UNK9 (Q9UNK9 whole entry, looked up): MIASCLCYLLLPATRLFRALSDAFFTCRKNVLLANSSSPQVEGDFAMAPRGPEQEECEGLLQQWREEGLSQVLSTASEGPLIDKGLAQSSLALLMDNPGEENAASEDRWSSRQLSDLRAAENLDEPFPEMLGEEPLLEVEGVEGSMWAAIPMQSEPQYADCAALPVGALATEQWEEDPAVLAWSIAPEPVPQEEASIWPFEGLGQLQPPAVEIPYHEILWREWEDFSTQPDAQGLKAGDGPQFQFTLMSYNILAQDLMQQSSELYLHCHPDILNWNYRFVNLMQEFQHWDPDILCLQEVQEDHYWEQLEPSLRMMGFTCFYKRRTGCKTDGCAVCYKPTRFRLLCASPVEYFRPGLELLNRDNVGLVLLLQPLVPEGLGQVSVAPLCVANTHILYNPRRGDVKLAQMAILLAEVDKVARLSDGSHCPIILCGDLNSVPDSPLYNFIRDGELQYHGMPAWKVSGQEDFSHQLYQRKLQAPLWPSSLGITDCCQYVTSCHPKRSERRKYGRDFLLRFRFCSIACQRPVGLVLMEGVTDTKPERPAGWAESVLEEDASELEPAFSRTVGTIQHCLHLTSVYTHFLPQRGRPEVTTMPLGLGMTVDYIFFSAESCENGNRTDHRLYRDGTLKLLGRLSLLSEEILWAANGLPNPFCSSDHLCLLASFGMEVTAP
inactive: [9] -0.121 | [4] -0.079 | [8] 0.033
active: [3] 0.591

ARMC8 isoform 6 (UniProt Q8IUR7)
Sequence of UniProt Q8IUR7 (Q8IUR7 whole entry, looked up): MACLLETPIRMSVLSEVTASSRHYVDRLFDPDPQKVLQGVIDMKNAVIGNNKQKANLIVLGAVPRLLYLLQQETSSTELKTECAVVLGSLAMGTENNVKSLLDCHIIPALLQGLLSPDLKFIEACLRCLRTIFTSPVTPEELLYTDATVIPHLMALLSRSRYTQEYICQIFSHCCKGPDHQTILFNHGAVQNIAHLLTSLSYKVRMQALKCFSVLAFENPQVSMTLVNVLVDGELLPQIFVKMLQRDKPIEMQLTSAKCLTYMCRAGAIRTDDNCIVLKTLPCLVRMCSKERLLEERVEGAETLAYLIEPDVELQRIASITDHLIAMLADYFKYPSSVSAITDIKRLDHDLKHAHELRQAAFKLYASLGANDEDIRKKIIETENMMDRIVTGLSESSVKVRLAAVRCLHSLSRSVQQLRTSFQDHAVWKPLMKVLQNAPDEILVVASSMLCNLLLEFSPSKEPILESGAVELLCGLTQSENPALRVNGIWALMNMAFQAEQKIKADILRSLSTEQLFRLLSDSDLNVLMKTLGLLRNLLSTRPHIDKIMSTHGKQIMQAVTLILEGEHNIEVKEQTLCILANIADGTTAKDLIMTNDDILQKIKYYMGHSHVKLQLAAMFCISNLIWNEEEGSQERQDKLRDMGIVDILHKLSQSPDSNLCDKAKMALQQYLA
inactive: [4] 0.031 | [7] 0.075 | [8] -0.021

ADD2 isoform 9 (UniProt P35612)
inactive: [1] 0.191 | [9] 0.065 | [2] -0.067 | [5] -0.114 | [6] 0.079 | [8] 0.047
